Source: PubChem BioAssay (NCI)
This is part of a sample that, as a whole, favours compounds with a hit. Of some 79,000 tested, about 15% had one in any assay. Values without a mark were called inactive. Calls of active or inactive are those of the source. Rule as the data show it: active = growth inhibition above about 70%; inactive = the rest.

How the values were obtained:
[1] = NCI Yeast Anticancer Drug Screen. Data for the rad50 strain (AID 155);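 also: 0% = growth of vehicle-only cultures of the same strain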; conditions: S. cerevisiae rad50 strain growth inhibition; at 50.0 µM; active compounds read high
Procedure, shortened: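 DNA repair mutant yeast, compound exposure, growth read-out; inhibition is taken relative to vehicle.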

[2] = NCI Yeast Anticancer Drug Screen. Data for the mec2-1 strain (AID 157); conditions: S. cerevisiae mec2-1 strain, at 50.0 µM, active compounds read high
Procedure, shortened: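 Vehicle-treated cultures served as reference for growth inhibition of compound-exposed mec2-1 yeast.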

[3] = NCI Yeast Anticancer Drug Screen. Data for the sgs1 mgt1 strain (AID 161);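 also: 0% = growth of cultures given vehicle only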; conditions: S. cerevisiae sgs1 mgt1 strain, at 50.0 µM, active compounds read high
Procedure, shortened: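 Inhibition of yeast growth, normalised to vehicle-treated controls, is reported for a strain bearing genetic alterations in DNA damage repair.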

[4] = NCI Yeast Anticancer Drug Screen. Data for the cln2 rad14 strain (AID 165);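 also: 0% = growth equal to vehicle treated cultures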; conditions: S. cerevisiae cln2 rad14 strain, at 50.0 µM, active compounds read high
Procedure, shortened: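 Each compound was tested on cln2 rad14 yeast. Inhibition of growth was calculated against vehicle-exposed controls.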

[5] = NCI Yeast Anticancer Drug Screen. Data for the bub3 strain (AID 167); conditions: S. cerevisiae bub3 mutant strain, at 50.0 µM, active compounds read high
Procedure, shortened: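 In this screen, a yeast mutant lacking normal mitotic checkpoint function is challenged with compound. Relative growth versus vehicle gives the inhibition value.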

[6] = NCI Yeast Anticancer Drug Screen. Data for the mlh1 rad18 strain (AID 175); conditions: S. cerevisiae mlh1 rad18 strain growth inhibition; at 50.0 µM; active compounds read high
Procedure, shortened: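 Vehicle-treated cultures served as the reference for growth inhibition in a yeast strain carrying DNA damage repair alterations exposed to each compound.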

Row | SMILES | growth inhibition [1] | growth inhibition [2] | growth inhibition [3] | growth inhibition [4] | growth inhibition [5] | growth inhibition [6]
1 | O=C1NC(=O)C(CCI)N1 (stereo unspecified) | 11.2% | 0.15% | 23.1% | 16.9% | -15.2% | -12.7%
2 | CCOC(=O)C(NC(=O)CC)(Nc1ccccc1OC)C(F)(F)F (stereo unspecified) | -40.9% | -28.6% | -28.6% | -17.3% | -25.2% | -31.5%
3 | O=C(Cl)c1cccc2c([N+](=O)[O-])cccc12 | -4.45% | 2.95% | -2.35% | -44% | -1.4% | 11.8%
4 | CCCCC(Sc1cc(Cl)c(C)cc1S(=O)(=O)Nc1n[nH]c(N)n1)C(=O)OC (stereo unspecified) | -4.85% | -12.3% | 50% | 7% | -18.8% | 5.75%
5 | COc1ccc(C)cc1NC(=O)/C=C/c1ccccc1 | 1.6% | -6.6% | -6.5% | 16.2% | 30.8% | -7.65%
6 | COC1C(O)CC(OC2CC(OC3CC(O[C@@H]4C(=O)c5c(cc6cc(OC7CC(OC8CC(O)C(O)C(C)O8)C(O)C(C)O7)c(C)c(O)c6c5O)C[C@H]4[C@H](OC)C(=O)[C@@H](O)[C@@H](C)O)OC(C)C3O)OC(C)C2O)OC1C (stereo partly specified) | 38.7% | 28.9% | 41.7% | 43.7% | 49.5% | 48.5%
7 | C/C(=N/NC(N)=O)C1=CCCC1 | 2.9% | -2.05% | -6.6% | 11% | 7.55% | -9.1%
8 | CCSC1(SCC)C2(CCCCC2)C(=O)C12CCCCC2 | -5.55% | 17.1% | 9.1% | -12.1% | 13.1% | 78.1% (active)
9 | CNC(=O)SC1=NS(=O)(=O)c2ccc(Cl)cc2N1 | 18.6% | 19.5% | 33.4% | 23.1% | 17.6% | 42.5%
10 | CCN(CC)C(=O)N1C=CC(C)C=C1 | -30.4% | -15.1% | -15.4% | -43.1% | 10.9% | 5.5%
11 | CCOC(=O)NN(C(=O)OCC)C(=C(c1ccccc1)N1CCOCC1)N(NC(=O)OCC)C(=O)OCC | 6.3% | 5.6% | -2.7% | 31.1% | -2.25% | 10.8%
12 | Cc1cc(C)c(S(=O)(=O)O)c(Cc2ccccc2)c1 | -14.4% | -10.6% | 31.5% | -11.6% | -3.35% | 0.45%
13 | O=[N+]([O-])c1ccc2oc3cccnc3c2c1 | 28.6% | -2.8% | -2.65% | -14.1% | 1.3% | 12.8%
14 | Cc1cccc(C(=O)OCc2ccccc2CN2CCCC2)c1 | 1.5% | -7.75% | -10.1% | 2.85% | -2.05% | -1.45%
15 | COC1=CC(=O)C(=O)C=C1C(C)(C)C | 49.2% | 40.3% | 48.8% | 2.45% | 49.4% | 9.55%
16 | CCCCC(CC)CN(CC(CC)CCCC)C1C=CCCC1 (stereo unspecified) | 3.6% | -10.3% | 7.9% | -36.8% | 6.5% | 2.7%
17 | NC(=O)NC(=O)c1ccccc1 | -10.4% | -15.2% | -10.2% | -9.25% | 3.55% | -7.55%
18 | COc1ccc(N=Cc2ccc(C=Nc3ccc(OC)cc3)cc2)cc1 | 23.2% | 2.25% | 21.3% | -0.95% | 20.1% | 19.9%
19 | COc1nc(N)c(C(=O)CCl)c(=O)n1C | 3.35% | -7.5% | 6.5% | 0.35% | -20.6% | 16.5%
20 | NC(=O)c1n[nH]n(-c2ccccc2)c1=O | -13.2% | -5.35% | -7.75% | 0.15% | -19.9% | 3.85%
21 | C[N+]1(CCC(=O)c2ccco2)CC2CCC(CC2)C1 (stereo unspecified) | 3.9% | -18.1% | -37.1% | -24.9% | -68.7% | 0.45%

Row | SMILES | growth inhibition [1] | growth inhibition [2] | growth inhibition [3] | growth inhibition [4] | growth inhibition [5] | growth inhibition [6]
22 | CSc1nc(=O)[nH]c2c1[nH]c(=O)n2-c1ccccc1 | 1.2% | 5.85% | -6.35% | -15.7% | 8.3% | -9.05%
23 | c1ccc(Cc2nnc(Cc3ccccc3)nn2)cc1 | 10.8% | 8.35% | 2.7% | 7.25% | 21.4% | 7%
24 | O=C(CC1C(=O)Nc2ccccc2S1=O)Nc1ccc(Cl)cc1 (stereo unspecified) | 41.9% | 38% | 59.8% | 18.4% | 48% | 56.3%
25 | COC(=O)NCC(OC(=O)c1cc2c(cc1I)OCO2)C1=CCCCC1 (stereo unspecified) | 54.5% | 30.1% | 37.6% | 29.2% | 48.8% | 28.8%
26 | FC(F)(F)C(F)(F)C(F)(F)c1nc(C(F)(F)C(F)(F)C(F)(F)F)nc(C(F)(F)C(F)(F)C(F)(F)F)n1 | 22.1% | -1% | 31.5% | 18.6% | 15.1% | 25.6%
27 | CN(CCS)C(=N)N | 4.75% | -14.9% | 2.55% | 7.8% | -0.65% | -11.4%
28 | CC(=O)OC1CCC2(C)C(CCC3(C)C2CC=C2C4CC(C)(C)CCC4(C)CCC23C)C1(C)C (stereo unspecified) | 5.85% | -1% | -8.8% | -1.6% | 6.05% | -5.3%
29 | COc1ccccc1/C=C/C(=O)c1ccccc(=O)c1O | -9% | -5.05% | -4.35% | -23.4% | -1.05% | -11.2%
30 | CCC(C)C(=O)/C=C/c1ccccc1 (stereo unspecified) | 14.2% | -6.15% | -2.85% | -25.3% | 21.3% | -12.1%
31 | N/N=C1\C(=O)N(C2CCCCC2)C(=O)C1C(=O)NC1CCCCC1 (stereo unspecified) | -10.9% | -1.2% | -15% | -10.8% | -20.4% | -32.2%
32 | Cn1c(=O)c2c(ncn2Cc2ccccc2)n(C)c1=O | -1.65% | -13.2% | 3.95% | -10.7% | 45.1% | 4%
33 | CCCCCCCC(N)=O | 15.7% | -28.1% | 8.4% | 12.4% | -11.6% | -10.3%
34 | COc1cc(C2C(C(=O)O)=C(COC(C)=O)Oc3cc4c(cc32)OCO4)cc(OC)c1OC (stereo unspecified) | -9.9% | -15.4% | -25.4% | -19.2% | -4.1% | -8.6%
35 | Cn1/c(=N\N=C2\C=C3CCCCC3(C)CC2)sc2ccccc21 (stereo unspecified) | 12.7% | 12.2% | 22.9% | 33.2% | -8.8% | 47.1%
36 | CCN(CC)C(=O)COc1ccc(Cl)c(C)c1 | 9.5% | 3.45% | 6.4% | 27.6% | 33.6% | 19.4%
37 | CCCCn1c2c(c3ccccc3c1=O)C(=O)c1ccccc1-2 | 12.1% | -15.7% | -4.8% | 2.1% | -18% | -53%
38 | COC(=O)C1=C(C(=O)OC)C2CCCOC2=C(C)C1 (stereo unspecified) | -1.35% | 12.1% | -6.15% | 41.2% | 14.3% | 7%
39 | CCC(CCC(=O)O)C1CCCCC1 (stereo unspecified) | 29.1% | 20.9% | 31.1% | 45.9% | 46.1% | 13.2%
40 | Nc1ccc([N+](=O)[O-])c(Cl)c1 | 5.35% | -8.3% | -11% | -18.1% | -13.1% | 13.3%
41 | O=C(O)c1nc(-c2ccccc2)[nH]c1C(=O)O | 20.5% | 5.6% | 12.8% | -15.8% | 30.6% | 24.4%
